Data published in PubChem BioAssay.
The source made the active and inactive calls. Unless noted, how the calls were made is not given here.

Key:
[1] = compounds binding Alexa647 anti-His antibody – biochemical, small-molecule microarray, 635 nm fluorescence, artefact control for SMM control protein annotation, primary screen (AID 1128); conditions: higher = more signal;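 further: score merges feature fluorescence with signal-to-noise for each printed compound spot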
[2] = test system: Human papillomavirus type 1a E7 protein (residues 1-88); test: HPV1a E7 small-molecule binders, primary screen, biochemical, small-molecule microarray, residues 1-88, 635 nm (AID 1129); conditions: small-molecule microarray binding, fluorescence 635 nm; higher = more signal
[3] = molecular target: Focal adhesion kinase 1 (Homo sapiens) (UniProt Q05397); test: PTK2 protein binding on printed compound slides – biochemical, small-molecule microarray, 635/667 nm fluorescence, BSA, DTT, primary screen (AID 1130); conditions: 635 nm fluorescence, higher = more signal;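 further: composite of spot emission at 667 nm and signal to noise over triplicate slides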
Focal adhesion kinase 1 (Homo sapiens), sequence (Q05397 whole entry, looked up): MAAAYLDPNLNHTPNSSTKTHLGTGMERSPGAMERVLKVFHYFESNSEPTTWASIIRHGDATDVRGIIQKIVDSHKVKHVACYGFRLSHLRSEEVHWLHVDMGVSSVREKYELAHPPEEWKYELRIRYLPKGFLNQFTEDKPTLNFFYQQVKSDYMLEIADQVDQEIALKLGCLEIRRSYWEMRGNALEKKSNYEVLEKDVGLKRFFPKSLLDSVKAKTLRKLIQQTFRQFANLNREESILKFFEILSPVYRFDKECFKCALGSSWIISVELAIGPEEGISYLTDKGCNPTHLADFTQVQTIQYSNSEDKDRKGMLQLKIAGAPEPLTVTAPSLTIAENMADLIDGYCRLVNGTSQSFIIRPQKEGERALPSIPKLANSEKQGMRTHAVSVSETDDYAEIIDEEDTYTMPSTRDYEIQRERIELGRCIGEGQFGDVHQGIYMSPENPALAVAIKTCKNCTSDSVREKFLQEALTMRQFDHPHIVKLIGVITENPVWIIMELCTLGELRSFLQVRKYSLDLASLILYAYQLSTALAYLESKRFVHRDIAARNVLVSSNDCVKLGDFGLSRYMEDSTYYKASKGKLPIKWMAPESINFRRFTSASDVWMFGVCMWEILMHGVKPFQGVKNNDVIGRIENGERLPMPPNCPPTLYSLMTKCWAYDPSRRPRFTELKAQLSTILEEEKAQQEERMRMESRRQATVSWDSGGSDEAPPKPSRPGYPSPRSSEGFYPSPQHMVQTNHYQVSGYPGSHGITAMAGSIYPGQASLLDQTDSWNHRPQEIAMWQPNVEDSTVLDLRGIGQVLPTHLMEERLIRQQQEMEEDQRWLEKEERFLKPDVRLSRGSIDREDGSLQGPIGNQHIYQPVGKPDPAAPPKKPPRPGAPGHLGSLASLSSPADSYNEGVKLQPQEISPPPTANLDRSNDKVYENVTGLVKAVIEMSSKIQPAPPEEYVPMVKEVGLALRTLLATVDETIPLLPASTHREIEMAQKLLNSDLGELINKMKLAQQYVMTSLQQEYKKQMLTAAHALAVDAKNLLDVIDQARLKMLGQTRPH

[4] = test system: Fibrinogen (Alexa647-labelled); test: Alexa647-fibrinogen binding to printed small molecules – biochemical, small-molecule microarray, 635/667 nm fluorescence, artefact control for SMM control-protein annotation, profiling panel (AID 1131); conditions: fibrinogen-A647 binding fluorescence, higher = more signal;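 further: z-score merges 667 nm fluorescence with per-spot signal-to-noise over triplicate slides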
[5] = molecular target: Follistatin (Homo sapiens) (UniProt P19883); test: FST protein binding to printed compounds – biochemical, small-molecule microarray, 635/667 nm fluorescence, primary screen (AID 1132); conditions: 635 nm fluorescence, higher = more signal
Follistatin (Homo sapiens), sequence (P19883 whole entry, looked up): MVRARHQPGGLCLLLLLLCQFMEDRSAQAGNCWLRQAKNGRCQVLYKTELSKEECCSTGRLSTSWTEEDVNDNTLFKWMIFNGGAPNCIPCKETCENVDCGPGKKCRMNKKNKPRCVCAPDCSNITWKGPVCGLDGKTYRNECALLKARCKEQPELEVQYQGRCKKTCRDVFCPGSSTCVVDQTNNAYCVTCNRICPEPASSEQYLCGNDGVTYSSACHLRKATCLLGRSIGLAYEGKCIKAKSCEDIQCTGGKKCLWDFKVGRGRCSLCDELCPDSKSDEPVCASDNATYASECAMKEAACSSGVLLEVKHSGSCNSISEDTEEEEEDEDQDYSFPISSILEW

[6] = molecular target: Fibroblast growth factor 2 (Homo sapiens) (UniProt P09038); test: basic fibroblast growth factor binding to printed compounds – biochemical, small-molecule microarray, 635/667 nm fluorescence, primary screen (AID 1133); conditions: FGF2, fluorescence 635/667, higher = more signal
Fibroblast growth factor 2 (Homo sapiens), sequence (P09038 whole entry, looked up): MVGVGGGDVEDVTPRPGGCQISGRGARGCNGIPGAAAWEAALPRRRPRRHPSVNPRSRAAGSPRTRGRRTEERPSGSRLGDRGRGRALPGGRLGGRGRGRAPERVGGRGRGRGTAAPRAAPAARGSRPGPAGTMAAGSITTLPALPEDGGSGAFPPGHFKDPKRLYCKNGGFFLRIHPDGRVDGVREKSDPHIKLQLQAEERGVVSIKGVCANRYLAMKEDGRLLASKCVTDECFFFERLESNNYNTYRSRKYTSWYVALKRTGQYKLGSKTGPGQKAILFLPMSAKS

[7] = JC-1 mitochondrial potential readout, lung cancer cells – cell-based, A549, JC-1 fluorescence, basal, 24 h, 100 nL, profiling panel (AID 1138); conditions: higher = more signal;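 further: A549 lung adenocarcinoma cells under basal conditions with no added stimulus; test concentration not given here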
Lefty1 = Lefty1 protein binding to printed compounds – biochemical, small-molecule microarray, 635/667 nm fluorescence, primary screen (AID 1139); conditions: fluorescence 635/667, higher = more signal
[8] = test system: wheat germ agglutinin (Triticum aestivum), Alexa647-labelled; test: Alexa647-WGA lectin binding to printed small molecules – biochemical, small-molecule microarray, 635/667 nm fluorescence, artefact control for SMM control-protein annotation, profiling panel (AID 1140); conditions: WGA-A647 binding, 635 nm fluorescence, higher = more signal;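 further: score merges 667 nm feature emission with signal to noise over triplicate slides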
[9] = molecular target: Luciferin 4-monooxygenase (Photinus pyralis) (UniProt P08659); test: inhibition of purified Photinus pyralis luciferase – biochemical, luminescence, purified enzyme, 2006 set, primary screen (AID 1141); conditions: purified firefly luciferase, SteadyGlo luminescence, 30 min; higher = more signal, called active from +8 up or from −8 down;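 further: cell-free assay with purified firefly luciferase at 100 ng per well in PBS; test concentration not given here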
Luciferin 4-monooxygenase (Photinus pyralis), sequence (P08659 whole entry, looked up): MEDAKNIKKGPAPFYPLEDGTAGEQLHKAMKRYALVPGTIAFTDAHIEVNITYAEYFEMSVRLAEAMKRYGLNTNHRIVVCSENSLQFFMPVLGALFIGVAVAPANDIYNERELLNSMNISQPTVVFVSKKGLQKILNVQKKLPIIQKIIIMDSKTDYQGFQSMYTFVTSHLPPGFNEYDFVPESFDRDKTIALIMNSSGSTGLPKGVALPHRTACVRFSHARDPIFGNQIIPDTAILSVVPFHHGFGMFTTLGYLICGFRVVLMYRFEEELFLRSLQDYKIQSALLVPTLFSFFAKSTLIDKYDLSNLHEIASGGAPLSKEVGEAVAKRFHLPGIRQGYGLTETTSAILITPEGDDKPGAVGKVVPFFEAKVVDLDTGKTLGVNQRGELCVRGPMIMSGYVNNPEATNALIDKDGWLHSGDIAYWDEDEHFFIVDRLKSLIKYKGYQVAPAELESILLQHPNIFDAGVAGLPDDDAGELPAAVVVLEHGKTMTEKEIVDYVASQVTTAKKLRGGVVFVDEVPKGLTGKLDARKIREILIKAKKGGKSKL

[10] = test system: Wnt5a (protein binding on small-molecule microarray); test: small molecules binding Wnt5a protein – biophysical, small-molecule microarray, 635/667 nm fluorescence, primary screen (AID 1142); conditions: 635 nm fluorescence, higher = more signal;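 further: fluorescence read at 667 nm with signal to noise per printed feature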
[11] = ATP-based viability of Huh7 replicon cells – cell-based, CellTiter-Glo luminescence, basal, 48 h, cytotoxicity control for HCV replication inhibitor project, primary screen (AID 1143); conditions: higher = more signal, called active from +8 up or from −8 down;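 further: Huh7 hepatoma cells carrying a hepatitis C replication reporter with no stimulus; test concentration not given here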
[12] = Pseudomonas biofilm growth suppression – PAO1 strain, BacTiter-Glo luminescence, LB-PBS, primary screen (AID 1144); conditions: P. aeruginosa PAO1 biofilm, 12 h, higher = more signal
[13] = basal CRE-LacZ reporter activity in PC12 – cell-based, unstimulated, primary screen (AID 1145); conditions: no forskolin, luminescence, 4.5 h, higher = more signal, called active from +8 up or from −8 down
[14] = forskolin-driven CRE-LacZ activity in PC12 – cell-based, CRE-LacZ reporter, forskolin-stimulated, primary screen (AID 1146); conditions: luminescence, 4.5 h, higher = more signal, called active from +8 up or from −8 down;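 further: PC12 cells with 6xCRE LacZ reporter stimulated by forskolin 10 µM; beta-galactosidase reporter signal reflecting CREB driven transcription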
[15] = molecular target: Streptavidin (Streptomyces avidinii) (UniProt P22629); test: compounds binding control protein streptavidin – biophysical, small-molecule microarray, 635/667 nm fluorescence, artefact control for SMM compound annotation, primary screen (AID 1147); conditions: higher = more signal;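 further: signal reflects streptavidin binding to arrayed compounds as a control protein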
Streptavidin (Streptomyces avidinii), sequence (P22629 whole entry, looked up): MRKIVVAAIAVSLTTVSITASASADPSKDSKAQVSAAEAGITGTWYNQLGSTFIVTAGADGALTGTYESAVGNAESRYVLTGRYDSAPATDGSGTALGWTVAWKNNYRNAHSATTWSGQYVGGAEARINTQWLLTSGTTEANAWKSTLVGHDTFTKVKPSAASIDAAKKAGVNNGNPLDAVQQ

[16] = probe aInhba binding on compound microarray – biochemical, small-molecule microarray, 635/667 nm fluorescence, primary screen (AID 1148); conditions: higher = more signal;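 further: score merges 667nm spot fluorescence with signal-to-noise for antibody binding to printed compounds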
Torsin-1A (Homo sapiens) [17] = molecular target: Torsin-1A (Homo sapiens) (UniProt O14656); test: TOR1A wild-type binding on microarray – cell lysate, small-molecule microarray, lysate, 635/667 nm, primary screen (AID 1149); conditions: COS7 hTOR1A-WT lysate, 635 nm fluorescence, higher = more signal
Torsin-1A (Homo sapiens), sequence (O14656 whole entry, looked up): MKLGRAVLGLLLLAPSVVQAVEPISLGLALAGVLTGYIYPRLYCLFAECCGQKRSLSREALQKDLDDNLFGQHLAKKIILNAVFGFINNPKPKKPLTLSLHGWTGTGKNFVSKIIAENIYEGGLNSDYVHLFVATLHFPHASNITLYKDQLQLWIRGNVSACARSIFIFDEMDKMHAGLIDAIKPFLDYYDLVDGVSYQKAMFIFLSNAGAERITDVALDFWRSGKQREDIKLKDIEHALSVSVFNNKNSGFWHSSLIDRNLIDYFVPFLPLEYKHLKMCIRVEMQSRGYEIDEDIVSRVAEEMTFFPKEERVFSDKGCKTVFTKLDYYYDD

Torsin-1A (Homo sapiens) [18] = molecular target: Torsin-1A (Homo sapiens) (UniProt O14656); test: torsin A mutant lysate binding on microarrays – cell lysate, small-molecule microarray, COS7 lysate, 635/667 nm fluorescence, primary screen (AID 1150); conditions: COS7 hTOR1A mutant lysate, 635 nm fluorescence, higher = more signal;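 further: score pools 667 nm emission and signal to noise measuring lysate protein binding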
[19] = test system: Sonic hedgehog protein (Shh); test: Sonic hedgehog microarray binding compounds – biochemical, small-molecule microarray, 635/667 nm fluorescence, primary screen (AID 1151); conditions: 635 nm fluorescence, higher = more signal;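 further: Shh protein binding to compounds spotted on small-molecule microarray slides; score combines spot fluorescence intensity with signal-to-noise across triplicate slides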

SMILES | composite z-score [1] | composite z-score [2] | composite z-score [3] | composite z-score [4] | composite z-score [5] | composite z-score [6] | z-score [7] | composite z-score (Lefty1) | composite z-score [8] | z-score [9] | composite z-score [10] | z-score [11] | z-score [12] | z-score [13] | z-score [14] | composite z-score [15] | composite z-score [16] | composite z-score (Torsin-1A (Homo sapiens) [17]) | composite z-score (Torsin-1A (Homo sapiens) [18]) | composite z-score [19]
NC(=O)[C@@H]1[C@H]2C(=O)O[C@H](c3ccccc3)[C@H](c3ccccc3)N2[C@H](c2ccc(O)cc2)[C@@]12C(=O)Nc1ccc(C#CC3(O)CCCCCC3)cc12 | 0.6 | -0.239 | -0.205 | -0.819 | -0.0584 | -0.384 | -1.06 | -0.502 | -0.0999 | -0.869 (inactive) | -0.277 | -0.0907 (inactive) | -0.269 (inactive) | 0.568 (inactive) | -0.301 (inactive) | -1.08 | -0.148 | 0.398 | 1.1 | -0.323
CN1C(=O)[C@]2(Cc3ccccc3)N=C(c3ccc(OCCCO)cc3)O[C@@H]2c2ccccc21 | 0.0581 | 1.2 | 1.07 | 0.775 | 1.3 | 1.8 | -0.00476 | 0.201 | 0.831 | -4.06 (inactive) | 0.928 | -4.61 (inactive) | -1 (inactive) | 0.456 (inactive) | -1.12 (inactive) | 0.0004 | 0.112 | 0.428 | 0.628 | 1.15
COC(=O)[C@@]1(Cc2ccc(OC)cc2)[C@H]2c3cc(C(=O)N(C)C)n(CCN4CNCC4=O)c3C[C@H]2CN1C(=O)c1ccccc1 | 0.492 | 0.803 | 0.598 | 0.151 | -0.589 | -0.294 | 1 | -0.44 | 0.459 | 2.82 (inactive) | 0.0523 | -0.582 (inactive) | 0.726 (inactive) | -0.754 (inactive) | -0.403 (inactive) | 0.494 | -0.0736 | -0.322 | -0.502 | -2.07
COc1cc2c(cc1OC)CN(C(=O)[C@@H]1[C@H]3C(=O)O[C@H](c4ccccc4)[C@H](c4ccccc4)N3[C@H](c3ccc(O)cc3)[C@@]13C(=O)Nc1ccc(C#CC4(O)CCCCCC4)cc13)CC2 | 2.4 | 1.25 | 0.592 | 0.924 | 1.14 | 1.35 | -0.373 | 0.999 | 0.137 | -0.798 (inactive) | 0.382 | -0.292 (inactive) | -0.37 (inactive) | -0.168 (inactive) | -0.65 (inactive) | 1.06 | -0.287 | 0.287 | 0.787 | 1.91
CC(C)(C)OC(=O)CC[C@@]1(C(N)=O)N=C(c2ccc(OCCCO)cc2)O[C@@H]1c1ccccc1 | 1.27 | 1.13 | 0.754 | 0.971 | 0.136 | -0.343 | -0.655 | -0.0503 | 0.178 | -0.637 (inactive) | 0.22 | -0.0043 (inactive) | -0.256 (inactive) | 1.5 (inactive) | -1.12 (inactive) | 0.818 | -0.0533 | 0.361 | 1.42 | -0.954
Cc1ccc(S[C@]2(C(=O)NC(C)C)CC(=O)N(Cc3ccccc3Cl)[C@@H]2c2ccc(CO)cc2I)cc1 | 3.21 | 0.164 | -0.0745 | 0.628 | 0.237 | -0.934 | 0.905 | -0.658 | 0.648 | -0.102 (inactive) | -0.615 | -2.03 (inactive) | 0.248 (inactive) | -0.374 (inactive) | 2.53 (inactive) | -0.265 | -0.224 | -1.85 | -1.25 | -0.008
C=CC[C@@]1(C(N)=O)N=C(c2ccc(OCCCO)cc2)O[C@@H]1c1ccccc1CN=[N+]=[N-] | 2.78 | 1.17 | -0.111 | 0.968 | 1.08 | 0.107 | -0.95 | -0.344 | 1.52 | -1.35 (inactive) | 0.186 | -3.34 (inactive) | -0.58 (inactive) | 1.8 (inactive) | -1.35 (inactive) | 0.456 | 0.233 | 0.183 | 0.0254 | -0.776
C=CCOC(=O)[C@H]1[C@@H]2C(=O)O[C@@H](c3ccccc3)[C@@H](c3ccccc3)N2[C@@H](c2ccc(OCCOC(=O)[C@H]3C[C@H]4C(=O)N[C@@H](CC(C)C)C(=O)N4[C@H]3c3ccc(O)cc3)cc2)[C@]12C(=O)Nc1ccc(I)cc12 | 0.756 | 0.937 | 0.798 | 0.839 | 1.19 | 1.55 | -1.29 | 1.54 | 0.739 | -2.02 (inactive) | 0.931 | -0.289 (inactive) | -0.829 (inactive) | -0.122 (inactive) | 0.535 (inactive) | 0.335 | -0.0695 | 1.45 | 1.45 | 2.31
CC1CC/C=C\[C@H]2OC34C=CCN(C(C)(C)C)C(=O)[C@H]3N(CCCCCCO)C(=O)[C@@H]4C2C(=O)O1 (stereo not given in full) | 1.65 | -0.572 | -0.61 | -0.988 | -0.49 | -0.635 | 0.699 | -0.349 | -0.872 | -0.939 (inactive) | -0.293 | 0.553 (inactive) | 0.0917 (inactive) | 0.74 (inactive) | -0.21 (inactive) | -0.727 | -0.224 | -0.67 | -0.433 | 0.611
O=C1OCCC/C=C\[C@H]2OC34C=CCN(Cn5nnc6ccccc65)C(=O)[C@H]3N(CCO)C(=O)[C@@H]4C12 (stereo not given in full) | 0.893 | -0.318 | -0.344 | -1.27 | -0.481 | -1.36 | -0.438 | -0.368 | 0.556 | 1.27 (inactive) | -0.212 | -0.363 (inactive) | -2.05 (inactive) | -1.58 (inactive) | -0.713 (inactive) | -0.712 | 0.8 | -2.75 | -1.23 | -0.533
